In PubChem BioAssay:
Values joined by “and” are separate entries in the source; they are usually repeats but may differ in a detail not shown here. Equal values may be shown once. Results filed as inconclusive are left out. Active and inactive are the calls of the source.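 Rule for the calls, unless noted: active = fitted half-maximal concentration within 10 nM to 100 µM, steepness 0.5 to 2, significant signal drop, low assay interference; inactive = the rest.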

Columns and labels:
[1] = rapamycin-like changes in RPL19A-GFP expression – cell-based, S. cerevisiae, multiplex flow cytometry, primary screen (AID 1862; in the data active = percent of DMSO control GFP below about 86%;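 note: lower values mimic rapamycin by blocking the RPL19A rise seen in DMSO cells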); conditions: S. cerevisiae RPL19A-GFP strain, flow cytometry fluorescence, 3 h; at 10 µM; stronger effect = lower value
[2] = TOR pathway GLN3 branch reporter MEP2-GFP changes – S. cerevisiae, multiplex flow cytometry, primary screen (AID 1867;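 active = GFP response, as percent of the DMSO control, above the screen-wide mean plus 3 SD, about 139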;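 note: median GFP channel fluorescence of barcode-gated MEP2-GFP cells measured by flow cytometry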); conditions: S. cerevisiae MEP2-GFP strain, 3 h, at 10 µM, stronger effect = higher value
[3] = TOR pathway RTG branch CIT2 reporter changes – S. cerevisiae, GFP fusion, multiplex flow cytometry, primary screen (AID 1870;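 active = percent response above a set limit, the screen-wide mean plus 3 SD, cut at about 130% in these data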;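 note: barcoded CIT2-GFP strain pooled with four other GFP strains with rapamycin as positive control; median GFP fluorescence per well over plate mean of DMSO wells so 100% = DMSO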); conditions: S. cerevisiae CIT2-GFP expression, 3 h, at 10 µM, stronger effect = higher value
[4] = TOR pathway LAP4-GFP level changes – S. cerevisiae, multiplex flow cytometry, primary screen (AID 1873;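 active = GFP signal, as percent of the solvent control, above the screen mean plus 3 SD, about 149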); conditions: S. cerevisiae LAP4-GFP expression, 3 h, at 10 µM, stronger effect = higher value
[5] = yeast AGP1-GFP level changes, GLN3 branch – cell-based, multiplex flow cytometry, S. cerevisiae, primary screen (AID 1887;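 active = GFP signal above the screen-wide mean plus 3 SD, that is over about 124.5% of the solvent control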;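 note: AGP1-GFP fusion strain of S. cerevisiae within a five-strain barcoded multiplex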); conditions: 3 h, at 10 µM, stronger effect = higher value
[6] = reduced mouse 2C T cell binding to pMHC/ICAM-1 vesicles – MLPCN validation set, flow cytometry, LFA-1/ICAM-1 modulator project, pilot screen (AID 2523;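 active = response below a set limit, under 55% cells CD8-positive and vesicle-bound, and CD8 cells' 90th-percentile brightness under 279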;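 for vesicle binding response: mean PE anti-B7-1 fluorescence of CD8+ cells relative to row control; 100% = QL9-loaded vesicles with DMSO vehicle in the same plate row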); conditions: 2C mouse CD8+ T cells, at 7 µM, stronger effect = lower value; double positive events: measured here: CD8+/vesicle+ event percentage
[7] = target: Integrin beta-1 (Homo sapiens) + Integrin alpha-4 (Homo sapiens) (UniProt P13612+P05556); test: alpha4beta1 integrin LIBS antibody binding reduction – U937 cells, HUTS-21 mAb, flow cytometry, validation set, VLA-4 allosteric modulator project, pilot screen (AID 2674;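 active = inhibition above 50%, about 3 SD of the validation set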;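 note: antibody binding induced by the VLA-4 ligand LDV present at three times its Kd; 0% = LDV ligand with antibody and no compound and 100% = antibody without LDV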); conditions: HUTS-21 LIBS mAb binding, at 6.7 µM, stronger effect = higher value
[8] = calorie-restriction mimetic ROS inhibitors, yeast – validation compound set, pilot screen (AID 2706;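 active = superoxide response below 65% of plate, a cut near 3 SD across the whole screen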;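 note: yeast exposed to compound for one week at 30 degrees C before staining; 100% = mean of all compound wells on the same plate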); conditions: S. cerevisiae aging, superoxide DHE fluorescence; at 10 µM; stronger effect = lower value
[9] = target: Beta-adrenergic receptor kinase 1 (Homo sapiens) (UniProt P25098); test: GRK2 binders displacing RNA aptamer, biochemical, validation, human GRK2, bead flow cytometry (AID 488806;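 active = aptamer binding inhibition above 30%, about 3 SD of noise from non-fluorescent compounds; inactive = inhibition at or below 30%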); conditions: bead-bound GRK2, FAM-aptamer displacement, at 10 µM, stronger effect = higher value
[10] = target: Beta-2 adrenergic receptor (Homo sapiens) (UniProt P07550); test: agonist-induced loss of surface beta2AR – cell-based, FAP fluorogen, flow cytometry, validation set, pilot screen (AID 504459;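 active = percent response above 42, roughly 3 SD of non-fluorescent test compounds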;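 note: agonist-driven loss of surface beta2AR via internalization measured by FAP dye flow cytometry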); conditions: Am2.2-beta2AR cells, at 10 µM, stronger effect = higher value
[11] = target: AP-2 complex subunit beta (Homo sapiens) (UniProt P63010); test: beta-arrestin/AP2 interaction blockers – biochemical, validation set, GST-AP2 beads, flow cytometry, pilot screen (AID 504541;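 active = inhibition above 54%, about 3 SD of non-fluorescent compounds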;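 note: AP2 carries R879A mutation and is captured from E. coli lysate; bead-bound FITC arrestin peptide fluorescence measuring arrestin peptide binding to AP2; 0% = DMSO wells and 100% = excess unlabeled arrestin peptide control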); conditions: FITC arrestin peptide, at 10 µM, stronger effect = higher value
[12] = cytosolic pH regulators acting via V-ATPase – S. cerevisiae, pHLuorin, HTS validation (AID 504600; in the data active = response above about 15%;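 note: plate controls were DMSO for no effect and reference compound for full effect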); conditions: V-ATPase proton transport, at 10 µM, stronger effect = higher value
[13] = tested on: anti-desmoglein-3 scFv antibody binding to human DSG3; test: blockers of pathogenic pemphigus antibody–desmoglein-3 binding – biochemical, validation compound set, bead-based, flow cytometry, pilot screen (AID 588368;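 active = binding below the plate cutoff, the plate median minus 3 SD, with a reading above zero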;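 note: signal is the median channel fluorescence of bead-bound GFP antibody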); conditions: Protein G beads, DSG3-Fc, scFv-GFP binding, at 10 µM, stronger effect = lower value
[14] = tested on: Botulinum neurotoxin type F light chain protease (Clostridium botulinum); test: Clostridium botulinum type F light chain protease inhibitors, microsphere substrate cleavage, validation (AID 588459; call rule not given here); conditions: multiplex microsphere protease substrate cleavage assay, flow cytometry; at 10 µM; stronger effect = higher value
[15] = target: Botulinum neurotoxin type A (Clostridium botulinum) (UniProt P0DPI0); test: BoNT/A light chain protease inhibitors, biochemical, multiplex microsphere flow cytometry, validation set (AID 588460; call rule not given here); conditions: at 10 µM, stronger effect = higher value
[16] = target: Lethal factor (Bacillus anthracis) (UniProt P15917); test: Bacillus anthracis lethal factor inhibition, microsphere flow cytometry protease assay, validation at 10 µM (AID 588461; call rule not given here); conditions: multiplex microsphere protease cleavage assay, stronger effect = higher value
[17] = Nile Red efflux blockade in pump-expressing yeast – validation compound set, multiplex, phenotypic, pilot screen (AID 588506;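 active = efflux inhibition above 0.42, the validation set average plus 4 SD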;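 note: Nile Red retained in cells so higher fluorescence means more efflux inhibition; 0 = negative control wells and 1 = enniatin B 25 µM full block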); conditions: S. cerevisiae pump-expressing triplex, Nile Red efflux flow cytometry; at 10 µM; stronger effect = higher value
[18] = target: ATP-binding cassette sub-family B member 6 (Homo sapiens) (UniProt Q9NP58); test: blockers of ABCB6-driven porphyrin uptake – K562-ABCB6 cells, flow cytometry, validation set, pilot screen (AID 588550;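 active = inhibition above the screen-wide mean plus 3 SD, about 51%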;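 note: 0% = DMSO wells and 100% = benzethonium chloride 70 µM positive control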); conditions: K562-ABCB6 porphyrin accumulation, 1 h, at 10 µM, stronger effect = higher value
[19] = AML differentiation inducers, ER-HoxA9 marrow cells – cell-based, GFP/MAC1 double positive, flow cytometry, validation set, primary screen (AID 588685;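 active = differentiation response of at least 50%, scaled between solvent and reference control, from cells with both markers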;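 note: compound exposure lasts four days before antibody staining and flow analysis; 0% = DMSO wells and 100% = 5 µM fulvestrant positive control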); conditions: stronger effect = higher value
[20] = target: GTPase HRas (Homo sapiens) (UniProt P01112); test: Ras wt fluorescent GTP loading blockade – biochemical, wildtype, multiplex bead flow cytometry, dose response (AID 1335); conditions: bead-based flow cytometry, Bodipy-GTP binding to GST-Ras; at 100 µM (top of the series)
GTPase HRas (Homo sapiens), sequence (P01112 whole entry, looked up): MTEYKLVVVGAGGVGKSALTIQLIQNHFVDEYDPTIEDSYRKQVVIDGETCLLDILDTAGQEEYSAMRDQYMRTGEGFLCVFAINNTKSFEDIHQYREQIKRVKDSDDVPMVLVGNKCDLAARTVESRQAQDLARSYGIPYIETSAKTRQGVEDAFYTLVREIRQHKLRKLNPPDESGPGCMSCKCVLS

AP-2 complex subunit beta (Homo sapiens), sequence (P63010 whole entry, looked up, one chain of several): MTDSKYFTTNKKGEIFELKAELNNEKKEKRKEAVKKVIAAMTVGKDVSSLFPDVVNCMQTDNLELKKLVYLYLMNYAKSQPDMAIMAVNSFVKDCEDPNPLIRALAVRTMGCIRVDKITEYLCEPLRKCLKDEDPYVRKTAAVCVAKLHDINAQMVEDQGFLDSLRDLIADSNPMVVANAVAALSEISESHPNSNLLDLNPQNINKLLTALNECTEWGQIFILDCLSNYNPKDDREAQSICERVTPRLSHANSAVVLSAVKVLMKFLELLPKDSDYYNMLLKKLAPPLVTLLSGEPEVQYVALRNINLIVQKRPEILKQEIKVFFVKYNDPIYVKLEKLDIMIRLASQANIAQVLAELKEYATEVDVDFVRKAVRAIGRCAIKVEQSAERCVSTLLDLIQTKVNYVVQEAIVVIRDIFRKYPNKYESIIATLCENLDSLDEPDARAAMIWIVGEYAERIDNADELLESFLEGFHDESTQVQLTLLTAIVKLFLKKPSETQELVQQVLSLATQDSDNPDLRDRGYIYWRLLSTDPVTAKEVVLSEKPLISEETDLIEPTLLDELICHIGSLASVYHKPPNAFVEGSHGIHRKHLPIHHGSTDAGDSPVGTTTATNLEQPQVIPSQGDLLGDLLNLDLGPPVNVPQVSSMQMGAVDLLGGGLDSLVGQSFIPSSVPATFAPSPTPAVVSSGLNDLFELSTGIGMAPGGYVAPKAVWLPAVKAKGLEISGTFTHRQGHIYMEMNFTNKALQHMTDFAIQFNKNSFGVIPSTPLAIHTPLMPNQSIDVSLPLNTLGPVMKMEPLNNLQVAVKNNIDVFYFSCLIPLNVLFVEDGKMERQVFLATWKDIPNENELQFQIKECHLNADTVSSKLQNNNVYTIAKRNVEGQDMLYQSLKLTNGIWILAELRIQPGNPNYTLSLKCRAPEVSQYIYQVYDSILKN
Integrin beta-1 (Homo sapiens) + Integrin alpha-4 (Homo sapiens), sequence (P05556 whole entry, looked up): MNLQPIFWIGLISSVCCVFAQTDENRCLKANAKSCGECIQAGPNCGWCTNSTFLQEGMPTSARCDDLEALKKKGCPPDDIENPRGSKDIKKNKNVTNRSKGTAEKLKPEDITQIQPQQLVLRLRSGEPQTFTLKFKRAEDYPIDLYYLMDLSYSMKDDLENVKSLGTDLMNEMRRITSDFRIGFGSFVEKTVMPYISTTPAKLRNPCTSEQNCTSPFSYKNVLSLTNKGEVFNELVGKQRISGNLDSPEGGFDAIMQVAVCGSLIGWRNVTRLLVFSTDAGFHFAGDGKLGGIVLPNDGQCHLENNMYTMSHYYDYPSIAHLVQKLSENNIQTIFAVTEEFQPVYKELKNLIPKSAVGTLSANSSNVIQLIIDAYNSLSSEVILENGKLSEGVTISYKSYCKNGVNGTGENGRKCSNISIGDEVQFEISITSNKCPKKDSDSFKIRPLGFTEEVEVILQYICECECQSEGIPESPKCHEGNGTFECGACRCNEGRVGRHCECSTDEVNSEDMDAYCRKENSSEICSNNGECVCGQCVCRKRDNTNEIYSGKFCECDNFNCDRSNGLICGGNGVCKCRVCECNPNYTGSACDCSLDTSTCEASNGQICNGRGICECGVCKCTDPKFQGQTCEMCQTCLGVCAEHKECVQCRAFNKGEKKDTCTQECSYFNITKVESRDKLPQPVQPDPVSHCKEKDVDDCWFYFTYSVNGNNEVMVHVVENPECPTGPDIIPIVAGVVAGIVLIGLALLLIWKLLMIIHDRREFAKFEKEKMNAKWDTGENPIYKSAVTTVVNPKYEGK
Integrin beta-1 (Homo sapiens) + Integrin alpha-4 (Homo sapiens), sequence (P13612 whole entry, looked up): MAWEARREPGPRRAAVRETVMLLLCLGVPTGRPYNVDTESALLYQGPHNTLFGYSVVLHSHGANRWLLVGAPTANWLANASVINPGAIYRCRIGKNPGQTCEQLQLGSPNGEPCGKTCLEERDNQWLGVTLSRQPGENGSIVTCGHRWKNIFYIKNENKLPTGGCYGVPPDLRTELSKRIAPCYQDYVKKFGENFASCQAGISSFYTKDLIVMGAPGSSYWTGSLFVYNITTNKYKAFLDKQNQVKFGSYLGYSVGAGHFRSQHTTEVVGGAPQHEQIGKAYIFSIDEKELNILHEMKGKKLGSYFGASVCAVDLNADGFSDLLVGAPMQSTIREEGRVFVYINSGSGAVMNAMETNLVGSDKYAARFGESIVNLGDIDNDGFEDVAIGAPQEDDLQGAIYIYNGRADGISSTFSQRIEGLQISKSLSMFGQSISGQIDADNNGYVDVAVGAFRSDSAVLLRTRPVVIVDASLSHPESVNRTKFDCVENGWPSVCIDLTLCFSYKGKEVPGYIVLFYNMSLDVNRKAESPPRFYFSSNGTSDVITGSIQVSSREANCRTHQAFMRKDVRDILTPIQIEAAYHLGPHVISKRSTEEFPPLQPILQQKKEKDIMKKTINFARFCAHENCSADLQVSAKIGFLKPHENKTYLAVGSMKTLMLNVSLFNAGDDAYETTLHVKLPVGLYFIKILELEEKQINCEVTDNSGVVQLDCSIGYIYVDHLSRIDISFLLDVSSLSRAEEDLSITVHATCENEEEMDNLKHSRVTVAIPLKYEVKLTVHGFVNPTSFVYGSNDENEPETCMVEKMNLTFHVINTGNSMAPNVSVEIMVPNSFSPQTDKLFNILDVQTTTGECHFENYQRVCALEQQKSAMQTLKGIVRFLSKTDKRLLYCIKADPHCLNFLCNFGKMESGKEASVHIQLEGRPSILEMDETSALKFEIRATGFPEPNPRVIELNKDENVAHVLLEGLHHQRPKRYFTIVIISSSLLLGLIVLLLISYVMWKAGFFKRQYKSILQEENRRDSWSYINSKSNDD
Beta-adrenergic receptor kinase 1 (Homo sapiens), sequence (P25098 whole entry, looked up): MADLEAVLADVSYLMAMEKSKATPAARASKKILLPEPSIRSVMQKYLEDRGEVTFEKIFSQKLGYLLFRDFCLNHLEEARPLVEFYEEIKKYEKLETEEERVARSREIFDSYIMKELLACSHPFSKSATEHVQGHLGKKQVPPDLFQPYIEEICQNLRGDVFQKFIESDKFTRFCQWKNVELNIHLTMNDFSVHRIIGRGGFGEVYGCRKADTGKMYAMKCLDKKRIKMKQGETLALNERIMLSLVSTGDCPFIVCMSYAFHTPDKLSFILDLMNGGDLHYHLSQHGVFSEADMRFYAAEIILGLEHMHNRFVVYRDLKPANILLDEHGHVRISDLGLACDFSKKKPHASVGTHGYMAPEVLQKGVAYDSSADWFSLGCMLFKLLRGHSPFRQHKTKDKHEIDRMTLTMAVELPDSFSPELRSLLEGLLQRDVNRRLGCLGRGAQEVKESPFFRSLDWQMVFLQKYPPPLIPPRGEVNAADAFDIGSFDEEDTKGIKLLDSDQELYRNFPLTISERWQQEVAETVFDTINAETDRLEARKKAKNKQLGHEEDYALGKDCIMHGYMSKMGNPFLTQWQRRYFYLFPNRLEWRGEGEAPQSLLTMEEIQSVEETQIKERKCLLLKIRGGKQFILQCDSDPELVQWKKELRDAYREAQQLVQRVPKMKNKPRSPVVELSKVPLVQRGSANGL
ATP-binding cassette sub-family B member 6 (Homo sapiens), sequence (Q9NP58 whole entry, looked up): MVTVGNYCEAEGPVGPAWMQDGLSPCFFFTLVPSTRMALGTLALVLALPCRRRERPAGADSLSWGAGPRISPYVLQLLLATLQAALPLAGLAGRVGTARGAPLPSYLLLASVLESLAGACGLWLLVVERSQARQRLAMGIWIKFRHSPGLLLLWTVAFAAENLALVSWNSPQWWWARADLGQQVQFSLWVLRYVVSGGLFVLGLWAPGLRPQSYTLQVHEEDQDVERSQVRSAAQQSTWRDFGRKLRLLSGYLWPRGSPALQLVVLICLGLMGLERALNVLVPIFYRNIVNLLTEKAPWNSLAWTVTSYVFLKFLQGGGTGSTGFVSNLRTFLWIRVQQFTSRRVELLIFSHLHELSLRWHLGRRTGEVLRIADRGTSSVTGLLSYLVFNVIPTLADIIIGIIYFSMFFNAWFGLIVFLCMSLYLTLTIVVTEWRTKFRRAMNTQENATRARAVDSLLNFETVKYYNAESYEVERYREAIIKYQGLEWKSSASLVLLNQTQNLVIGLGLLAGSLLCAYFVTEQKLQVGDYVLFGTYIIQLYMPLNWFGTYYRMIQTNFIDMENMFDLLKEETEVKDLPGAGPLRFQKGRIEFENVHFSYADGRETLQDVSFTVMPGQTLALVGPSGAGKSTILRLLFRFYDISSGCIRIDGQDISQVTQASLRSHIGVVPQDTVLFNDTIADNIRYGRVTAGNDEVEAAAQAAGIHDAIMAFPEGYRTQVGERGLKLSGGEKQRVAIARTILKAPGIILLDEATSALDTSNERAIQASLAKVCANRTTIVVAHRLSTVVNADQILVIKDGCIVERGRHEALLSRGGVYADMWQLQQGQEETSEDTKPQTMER
Beta-2 adrenergic receptor (Homo sapiens), sequence (P07550 whole entry, looked up): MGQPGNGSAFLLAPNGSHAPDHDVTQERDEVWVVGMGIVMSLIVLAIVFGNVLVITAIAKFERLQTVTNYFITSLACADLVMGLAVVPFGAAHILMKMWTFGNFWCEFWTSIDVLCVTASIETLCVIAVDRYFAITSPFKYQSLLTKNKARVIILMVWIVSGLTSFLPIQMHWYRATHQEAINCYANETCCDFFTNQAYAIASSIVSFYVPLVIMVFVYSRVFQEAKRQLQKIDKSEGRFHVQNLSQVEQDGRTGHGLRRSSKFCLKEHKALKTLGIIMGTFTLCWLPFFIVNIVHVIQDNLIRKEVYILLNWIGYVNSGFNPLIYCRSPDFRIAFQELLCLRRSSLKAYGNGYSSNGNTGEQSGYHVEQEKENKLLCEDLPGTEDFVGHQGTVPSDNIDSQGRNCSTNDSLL

C[C@]12CC[C@@H](O)C[C@@H]1CC[C@@H]1[C@@H]2CC[C@]2(C)[C@@H](O)CC[C@@H]12
active: GFP response vs DMSO [4] 150%
58.5%: double positive events [6]
inactive: percent of DMSO control GFP [1] 95.4% | GFP response vs DMSO [2] 107% | percent response of DMSO control [3] 83% | GFP response, % of DMSO [5] 106% | vesicle binding response [6] 122% | inhibition [7] -7.79% | superoxide response (% of plate) [8] 98% | aptamer binding inhibition [9] 3% | response [10] 0.4% | inhibition [11] -7.18% | response [12] 2.4% | binding (% of control) [13] 103% | inhibition [14] 1.2% | inhibition [15] 0.9% | inhibition [16] 3.5% | efflux inhibition (fraction of control) [17] 0.08 | inhibition [18] 7% | differentiation response [19] -13.3%

CCN(CC)c1ccc(/C=N/c2sc3c(c2C#N)C2CCN3CC2)c(O)c1
104%: GTP binding, percent of control [20]

COc1ccc(-c2cc(=NCCCCCC(=O)O)c3cc(C)ccc3o2)cc1
66.2%: GTP binding, percent of control [20]

CN1C(=O)N(C)C(=O)C2(Cc3c(ccc4ccccc34)N(C)C2)C1=O
82.6%: GTP binding, percent of control [20]

Cc1cc(C)cc(N2C(=O)NC(=O)/C(=C\C=C\c3ccco3)C2=O)c1
83.8%: GTP binding, percent of control [20]

O=C1NC(=S)N(Cc2ccco2)C(=O)/C1=C\c1cccs1
95.1%: GTP binding, percent of control [20]

Cc1sc(-n2c(C)cc(C=C3C(=O)NC(=O)NC3=O)c2C)c(C#N)c1C
68.9%: GTP binding, percent of control [20]

O=C1CN=C(c2ccccc2F)c2cc(Cl)ccc2N1
active: GFP response vs DMSO [2] 147%
inactive: percent of DMSO control GFP [1] 90.9% | percent response of DMSO control [3] 95.2% | GFP response vs DMSO [4] 78.7% | GFP response, % of DMSO [5] 88% | vesicle binding response [6] 272% | inhibition [7] 1.61% | superoxide response (% of plate) [8] 98.6% | aptamer binding inhibition [9] -3% | response [10] -21.4% | inhibition [11] 43.2% | response [12] -7.23% | binding (% of control) [13] 94.8% | inhibition [14] 3.7% | inhibition [15] 0.4% | inhibition [16] 1.5% | efflux inhibition (fraction of control) [17] 0.27 | inhibition [18] 14% | differentiation response [19] 11.5%
67.2%: double positive events [6]

CC12CN3CC(C)(CN(C1)C31CCOCC1)C2=O
active: GFP response vs DMSO [2] 145%
65.1%: double positive events [6]
inactive: percent of DMSO control GFP [1] 92.6% | percent response of DMSO control [3] 101% | GFP response vs DMSO [4] 90.2% | GFP response, % of DMSO [5] 94.5% | vesicle binding response [6] 166% | inhibition [7] 5.49% | superoxide response (% of plate) [8] 90% | aptamer binding inhibition [9] 2% | response [10] 3.7% | inhibition [11] 40.7% | response [12] -6.81% | binding (% of control) [13] 100% | inhibition [14] 1.2% | inhibition [15] 0.1% | inhibition [16] -2.4% | efflux inhibition (fraction of control) [17] -0.09 | inhibition [18] 13% | differentiation response [19] -2.46%

CC1(C)CC(n2[nH]c(=O)c3c2NC(=O)CSC3c2ccccc2)CCO1 (centres undefined)
86.2%: GTP binding, percent of control [20]

CC(Oc1ccc(-c2ccccc2)cc1)C(=O)O (centres undefined)
172%: GTP binding, percent of control [20]

Cc1ccc(C)c(OCCCn2cc(C(=O)O)c3ccccc32)c1
88.6%: GTP binding, percent of control [20]

CC[C@@H]1C(=O)OC[C@@H]1Cc1cncn1C
active: GFP response vs DMSO [2] 144%
inactive: percent of DMSO control GFP [1] 89.8% | percent response of DMSO control [3] 112% | GFP response vs DMSO [4] 88% | GFP response, % of DMSO [5] 86.3% | vesicle binding response [6] 171% and 339% | inhibition [7] 13.2% and 5.49% | superoxide response (% of plate) [8] 82.6% and 106% | aptamer binding inhibition [9] 7% and 4% | response [10] 1.92% and 3.7% | inhibition [11] 14.2% and -5.27% | response [12] -2.39% and 0.38% | binding (% of control) [13] 104% and 95.6% | inhibition [14] -1.2% and -3.1% | inhibition [15] -0.7% and 0.7% | inhibition [16] -1.2% and 7% | efflux inhibition (fraction of control) [17] 0.16 and 0.05 | inhibition [18] 3% and 12% | differentiation response [19] 14.7% and 20.5%
65.5% and 68.4%: double positive events [6]

Cc1nn(Cc2ccccc2)c(Cl)c1C(=O)O
86.7%: GTP binding, percent of control [20]

Cc1cc(OCCCn2cc(C(=O)O)c3ccccc32)ccc1Cl
83.9%: GTP binding, percent of control [20]

CCn1nc(/C=C/c2ccccc2)nc2c(=O)n(C)c(=O)nc1-2
76.7%: GTP binding, percent of control [20]

C[C@H](O)[C@H]1CC[C@H]2[C@@H]3CCC4=CC(=O)CC[C@]4(C)[C@H]3CC[C@]12C
inactive: percent of DMSO control GFP [1] 98.9% | GFP response vs DMSO [2] 103% | percent response of DMSO control [3] 91.3% | GFP response vs DMSO [4] 126% | GFP response, % of DMSO [5] 89.6% | vesicle binding response [6] 104% | inhibition [7] 11% | superoxide response (% of plate) [8] 106% | aptamer binding inhibition [9] 0% | response [10] -3.16% | inhibition [11] -3.68% | response [12] -6.77% | binding (% of control) [13] 102% | inhibition [14] -0.6% | inhibition [15] 0.2% | inhibition [16] 2.8% | efflux inhibition (fraction of control) [17] -0.17 | inhibition [18] 9% | differentiation response [19] -4.57%
61%: double positive events [6]

CCOc1ccc(C2SCC(=O)Nc3c2c(C)nn3C2CCOC(C)(C)C2)cc1 (centres undefined)
150%: GTP binding, percent of control [20]

O=C(O)c1cn(Cc2ccc(Br)cc2)c2ccccc12
104%: GTP binding, percent of control [20]

Cc1nc2c(=O)n(C)c(=O)nc-2n(C)n1
98.5%: GTP binding, percent of control [20]

O=C(O)c1cn(Cc2ccccc2Cl)c2ccccc12
82.2%: GTP binding, percent of control [20]

COCCCn1c(N)c(C(=O)Nc2sc3c(c2C(=O)OC)CCCC3)c2nc3ccccc3nc21
51.7%: GTP binding, percent of control [20]

O=C(O)c1cn(Cc2ccccc2F)c2ccccc12
106%: GTP binding, percent of control [20]

O=C(O)c1cn(Cc2ccc(F)cc2)c2ccccc12
112%: GTP binding, percent of control [20]

O=C1CN=C(c2ccccc2)c2cc(Br)ccc2N1Cc1cc(=O)n2ccccc2n1
64.5%: GTP binding, percent of control [20]

CCOC(=O)c1c(NC(=O)c2c(N)n(CCCOC)c3nc4ccccc4nc23)sc2c1CCCC2
144%: GTP binding, percent of control [20]

Cc1ccccc1OCCCn1cc(C(=O)O)c2ccccc21
92.4%: GTP binding, percent of control [20]

Cc1ccc(-n2c(O)c(/C=N/c3ncc(Br)cc3Br)c(=O)[nH]c2=O)cc1
116%: GTP binding, percent of control [20]

O=C(O)c1cn(Cc2ccc(Cl)cc2)c2ccccc12
89.3%: GTP binding, percent of control [20]
